According to PubChem BioAssay (EPA / NIEHS):
The source made the active and inactive calls. The calls were made as follows: active = hit-call score of the fitted dose curve at least 0.9, where 1 is the maximum; inactive = score below 0.9.

Columns and labels:
Details in all cases: mRNA level, 48 h; actives raise or lower the signal
[1] = read-out: Interleukin 6 (IL6), IL6 (gene 3569); assay: LTEA_HepaRG_IL6: Life Technologies and Expression Analysis (LTEA) Assay for Interleukin 6 (IL6) using HepaRG (AID 2283509)
Summary of the method: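 Changes in IL6 mRNA, up or down relative to 0.5% DMSO controls, were derived from concentration-response curves in human HepaRG cells treated for 48 h at up to 100 uM, with ACTB, GAPDH and POLR2A as normalizers.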

[2] = read-out: Interleukin 6 Receptor (IL6R), IL6R (gene 3570); assay: LTEA_HepaRG_IL6R: Life Technologies and Expression Analysis (LTEA) Assay for Interleukin 6 Receptor (IL6R) using HepaRG (AID 2283510);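 as to AC50: differentiated human HepaRG liver cells in serum-free induction medium; TaqMan qRT-PCR signal normalized to ACTB GAPDH and POLR2A housekeeping genes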
Summary of the method: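 IL6R transcript level by qRT-PCR after 48 h chemical exposure (8-point, half-log, max 100 uM, 0.5% DMSO vehicle) of HepaRG cells in serum-free induction medium. Normalized to three housekeeping genes; curves fitted in both directions relative to DMSO.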

[3] = read-out: Potassium channel subfamily K member 1 (KCNK1), KCNK1 (gene 3775); assay: LTEA_HepaRG_KCNK1: Life Technologies and Expression Analysis (LTEA) Assay for Potassium channel subfamily K member 1 (KCNK1) using HepaRG (AID 2283511)
Summary of the method: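 Human HepaRG cultures receive test chemicals for 48 h in 0.5% DMSO, top concentration 100 uM with half-log dilutions. Induction or suppression of KCNK1 mRNA relative to DMSO is derived by bidirectional fitting of qRT-PCR data.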

[4] = read-out: Keratin 19 (KRT19), KRT19 (gene 3880); assay: LTEA_HepaRG_KRT19: Life Technologies and Expression Analysis (LTEA) Assay for Keratin 19 (KRT19) using HepaRG (AID 2283512)
Summary of the method: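 KRT19 transcript levels, measured by Fluidigm qRT-PCR against three housekeeping genes, are fitted for gain or loss of signal relative to DMSO. Human HepaRG cells receive test chemicals (top 100 uM, half-log steps, 0.5% DMSO) for 48 hours.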

[5] = read-out: JUN Transcription Factor, JUN (gene 3725); assay: LTEA_HepaRG_JUN: Life Technologies and Expression Analysis (LTEA) Assay for JUN Transcription Factor using HepaRG (AID 2283513)
Summary of the method: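 mRNA measured by TaqMan qRT-PCR after 48 h chemical exposure of HepaRG cultures; normalization to three housekeeping genes. Duplicate eight-point half-log curves from 100 uM in 0.5% DMSO; gain or loss fitted against DMSO baseline.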

[6] = read-out: Lipase C (LIPC), LIPC (gene 3990); assay: LTEA_HepaRG_LIPC: Life Technologies and Expression Analysis (LTEA) Assay for Lipase C (LIPC) using HepaRG (AID 2283514)
Summary of the method: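 In this multiplexed gene-expression screen, human HepaRG cultures received test chemicals for 48 h across eight concentrations with 100 uM highest, in duplicate. Values reflect LIPC mRNA induction or suppression versus DMSO vehicle, from normalized qRT-PCR.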

[7] = read-out: Lipoprotein lipase (LPL), LPL (gene 4023); assay: LTEA_HepaRG_LPL: Life Technologies and Expression Analysis (LTEA) Assay for Lipoprotein lipase (LPL) using HepaRG (AID 2283515)
Summary of the method: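 Concentration-response testing used half-log steps from 100 uM in 0.5% DMSO on human HepaRG cells, 48 h, duplicate wells. Phenobarbital 1 mM served as induction control; LPL mRNA was normalized to ACTB, GAPDH, POLR2A.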

[8] = read-out: matrix metalloproteinase-10 (MMP10), MMP10 (gene 4319); assay: LTEA_HepaRG_MMP10: Life Technologies and Expression Analysis (LTEA) Assay for matrix metalloproteinase-10 (MMP10) using HepaRG (AID 2283517)
Summary of the method: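 In differentiated HepaRG cultures kept in 0.5% DMSO, test chemicals act for 48 h over an eight-point range with a top dose of 100 uM. Expression is then quantified by TaqMan RT-PCR against ACTB, GAPDH and POLR2A.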

[9] = read-out: MYC, MYC (gene 4609); assay: LTEA_HepaRG_MYC: Life Technologies and Expression Analysis (LTEA) Assay for MYC using HepaRG (AID 2283518)
Summary of the method: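 HepaRG, ~100,000 cells/well, collagen I; 48 h plating; serum-free induction medium; 48 h dosing, duplicate, 100 uM top, half-log, 0.5% DMSO; total RNA → qRT-PCR MYC; gain/loss fit vs DMSO.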

[10] = read-out: MicroRNA 122 (MIR122), gene 406906; assay: LTEA_HepaRG_MIR122: Life Technologies and Expression Analysis (LTEA) Assay for MicroRNA 122 (MIR122) using HepaRG (AID 2283516); also: the transcript read is the microRNA miR-122
Summary of the method: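 Expression measured by microfluidic qRT-PCR with three housekeeping genes for normalisation, after 48 h treatment of HepaRG cultures. Eight concentrations (top 100 uM, half-log steps, 0.5% DMSO vehicle) in duplicate; gain or loss fitted relative to vehicle.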

Measured: AC50

C#CCOS(=O)OC1CCCCC1Oc1ccc(C(C)(C)C)cc1 (centres undefined)
active: [1] 23.1 µM | [2] 14.5 µM | [3] 21.5 µM | [4] 12.8 µM | [7] 28.7 µM | [8] 22.5 µM | [9] 22.8 µM
inactive: [5] | [6]

Fc1ccc(Oc2ccnc3cc(Cl)cc(Cl)c23)cc1
active: [1] 77.4 µM | [4] 50 µM | [6] 78.8 µM
not listed: [2] | [10]
inactive: all other assays above

OC(c1ccc(Cl)cc1)(c1cncnc1)c1ccccc1Cl (centres undefined)
active: [1] 73 µM | [3] 50 µM | [6] 85.7 µM | [7] 50 µM | [8] 58.9 µM | [9] 80.4 µM
inactive: [2] | [4] | [5]

COC(=O)C(C)Oc1ccc(Oc2ccc(Cl)cc2Cl)cc1 (centres undefined)
active: [4] 77 µM | [7] 27.6 µM
not listed: [10]
inactive: all other assays above

C=CCC1=C(C)[C@@H](OC(=O)[C@@H]2[C@@H](C=C(C)C)C2(C)C)CC1=O
active: [6] 81.5 µM
not listed: [10]
inactive: all other assays above

CCOP(=S)(OCC)SCn1c(=O)oc2cc(Cl)ccc21
not listed: [4] | [7]
inactive: all other assays above

N#Cc1cc(Br)c(O)c(Br)c1
inactive: [3] | [7] | [8] | [9]
active: [1] 34.5 µM | [2] 19.4 µM | [4] 25.6 µM | [5] 24.2 µM | [6] 23.5 µM

CC(C)C1(C)N=C(c2nc3ccccc3cc2C(=O)O)NC1=O (centres undefined)
not listed: [10]
inactive: all other assays above

N#CC(CCc1ccc(Cl)cc1)(Cn1cncn1)c1ccccc1 (centres undefined)
active: [1] 80.2 µM | [3] 44.6 µM | [5] 90.3 µM | [6] 65.9 µM | [7] 50 µM | [8] 74.2 µM | [9] 65.2 µM
inactive: [2] | [4]

COC(=O)N(OC)c1ccccc1COc1ccn(-c2ccc(Cl)cc2)n1
inactive: [2] | [5] | [7] | [9]
active: [1] 83.9 µM | [3] 86.2 µM | [4] 23.3 µM | [6] 50 µM | [8] 78.1 µM

Cc1ccc(-c2c(Cl)nc(C#N)n2S(=O)(=O)N(C)C)cc1
inactive: [2] | [5] | [7] | [8]
active: [1] 13.2 µM | [3] 50 µM | [4] 22.3 µM | [6] 50 µM | [9] 13.1 µM

COC(=O)c1ccccc1C(=O)OC
not listed: [10]
inactive: all other assays above

O=C(O)c1nc(Cl)ccc1Cl
not listed: [10]
inactive: all other assays above

Cc1cc(Cl)ccc1OCC(=O)O
not listed: [10]
inactive: all other assays above

CCNc1nc(Cl)nc(NC(C)C)n1
active: [4] 26.1 µM
not listed: [10]
inactive: all other assays above

CCOC(=O)C(Cl)Cc1cc(-n2nc(C)n(C(F)F)c2=O)c(F)cc1Cl (centres undefined)
not listed: [6] | [10]
inactive: all other assays above

CCOc1cc(Oc2ccc(C(F)(F)F)cc2Cl)ccc1[N+](=O)[O-]
active: [3] 30 µM | [4] 33.8 µM | [6] 34.9 µM | [7] 21.4 µM | [8] 50 µM | [9] 28.4 µM
inactive: [1] | [2] | [5]

CC(C)(C)c1ccc(CSc2cnn(C(C)(C)C)c(=O)c2Cl)cc1
active: [1] 2.84 µM | [4] 1.58 µM | [6] 2.82 µM | [7] 2.25 µM | [8] 18.1 µM | [9] 2.84 µM
inactive: [2] | [3] | [5]

COc1ccc(C(c2ccc(OC)cc2)C(Cl)(Cl)Cl)cc1
active: [4] 74.2 µM | [6] 85.8 µM | [7] 76.6 µM | [9] 49.8 µM
not listed: [10]
inactive: all other assays above

CCOC(=O)CC(SP(=S)(OC)OC)C(=O)OCC (centres undefined)
not listed: [10]
inactive: all other assays above

C=CC1(C)OC(=O)N(c2cc(Cl)cc(Cl)c2)C1=O (centres undefined)
not listed: [7]
inactive: all other assays above

Oc1ccccc1-c1ccccc1
not listed: [7] | [10]
inactive: all other assays above

O=C(O)COc1nc(Cl)c(Cl)cc1Cl
not listed: [10]
inactive: all other assays above

N#Cc1nn(-c2c(Cl)cc(C(F)(F)F)cc2Cl)c(N)c1S(=O)C(F)(F)F (centres undefined)
active: [1] 44.8 µM | [2] 91.4 µM | [4] 12.6 µM | [5] 50.2 µM | [6] 42.6 µM | [7] 31.3 µM | [8] 30.7 µM | [9] 35.1 µM
inactive: [3]

CCCC1COC(Cn2cncn2)(c2ccc(Cl)cc2Cl)O1 (centres undefined)
active: [1] 83.2 µM | [4] 1.12 µM | [6] 35.8 µM | [7] 27.8 µM | [8] 77.8 µM | [9] 35.4 µM
inactive: [2] | [3] | [5]

CON(C)C(=O)Nc1ccc(Cl)c(Cl)c1
active: [4] 48.5 µM | [6] 31.6 µM | [7] 12.5 µM | [9] 78.6 µM
not listed: [10]
inactive: all other assays above

COP(=S)(OC)Oc1nc(Cl)c(Cl)cc1Cl
not listed: [10]
inactive: all other assays above
